Experimental data from the supplement of paper PMC10849652.
About 7,900 targets were measured; listed, in parts, are those with a hit and a random draw of the rest. About 0.6% of all pairs of compound and target were hits.

Key:
Test in all cases: log2 fold change, soluble protein after heating vs DMSO (PISA); higher = thermal stabilisation; K562 cells, 10 uM, 30 min; active = over 0.2 and 3.5 SD of the protein, either way, in both replicates (recomputed)
IRAK-1-4 Inhibitor I = compound: C1COCCN1CCN2C3=CC=CC=C3N=C2NC(=O)C4=CC(=CC=C4)[N+](=O)[O-] [IRAK-1-4 Inhibitor I]
In short: (§1)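 K562 cells at 2×10^6 cells/mL were given 10 μM compound for 30 min. Aliquots then went through 3 min of heating across 48°C-58°C, were pooled, and were extracted in PBS with 0.5% NP-40 at 4°C, and the supernatant after 21,000xg for 90 min was quantified by TMTpro 16plex LC-MS/MS with channel sums equalised. Thermal stability relative to control samples, from duplicates, is given as log2 fold change.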

ibrutinib = compound: C=CC(=O)N1CCC[C@@H](n2nc(-c3ccc(Oc4ccccc4)cc3)c3c(N)ncnc32)C1 [ibrutinib]
In short: as §1

[1] = compound: CC(=O)c1cnc2ccc(-c3cc(Cl)c(O)c(Cl)c3)nc2c1N[C@H]1CC[C@H](CN(C)C)CC1
In short: as §1

ralimetinib = compound: CC(C)(C)Cn1c(N)nc2ccc(-c3[nH]c(C(C)(C)C)nc3-c3ccc(F)cc3)nc21 [ralimetinib]
In short: as §1

[2] = compound: CC(C)(O)CC(=O)NCCn1ccc2ncnc(Nc3ccc(Oc4cccc(C(F)(F)F)c4)c(Cl)c3)c21
In short: as §1

[3] = compound: CC(C)C1=C2N=C(C=C(N2N=C1)NCC3=CC=CC=C3)NCCCCCCN
In short: as §1

[4] = compound: CC(C)C[C@@H](C=O)NC(=O)[C@H](CC(C)C)NC(=O)[C@H](CC(C)C)NC(=O)OCc1ccccc1
In short: as §1

pinometostat = compound: CC(C)N(C[C@H]1O[C@@H](n2cnc3c(N)ncnc32)[C@H](O)[C@@H]1O)[C@H]1C[C@@H](CCc2nc3cc(C(C)(C)C)ccc3[nH]2)C1 [pinometostat]
In short: as §1

[5] = compound: CC1=C(C(CC(=O)N1)C2=CC=C(C=C2)C(F)(F)F)C(=O)NC3=C(C=C4C(=C3)C=NN4)F
In short: as §1

[6] = compound: CC1=C(C2=C(C=C1)C(=O)C3=CC=CC=C3N2CCCN)C
In short: as §1

Measured: log2 fold change

PCNT (UniProt O95613)
Chain of UniProt O95613 (O95613 whole entry, looked up): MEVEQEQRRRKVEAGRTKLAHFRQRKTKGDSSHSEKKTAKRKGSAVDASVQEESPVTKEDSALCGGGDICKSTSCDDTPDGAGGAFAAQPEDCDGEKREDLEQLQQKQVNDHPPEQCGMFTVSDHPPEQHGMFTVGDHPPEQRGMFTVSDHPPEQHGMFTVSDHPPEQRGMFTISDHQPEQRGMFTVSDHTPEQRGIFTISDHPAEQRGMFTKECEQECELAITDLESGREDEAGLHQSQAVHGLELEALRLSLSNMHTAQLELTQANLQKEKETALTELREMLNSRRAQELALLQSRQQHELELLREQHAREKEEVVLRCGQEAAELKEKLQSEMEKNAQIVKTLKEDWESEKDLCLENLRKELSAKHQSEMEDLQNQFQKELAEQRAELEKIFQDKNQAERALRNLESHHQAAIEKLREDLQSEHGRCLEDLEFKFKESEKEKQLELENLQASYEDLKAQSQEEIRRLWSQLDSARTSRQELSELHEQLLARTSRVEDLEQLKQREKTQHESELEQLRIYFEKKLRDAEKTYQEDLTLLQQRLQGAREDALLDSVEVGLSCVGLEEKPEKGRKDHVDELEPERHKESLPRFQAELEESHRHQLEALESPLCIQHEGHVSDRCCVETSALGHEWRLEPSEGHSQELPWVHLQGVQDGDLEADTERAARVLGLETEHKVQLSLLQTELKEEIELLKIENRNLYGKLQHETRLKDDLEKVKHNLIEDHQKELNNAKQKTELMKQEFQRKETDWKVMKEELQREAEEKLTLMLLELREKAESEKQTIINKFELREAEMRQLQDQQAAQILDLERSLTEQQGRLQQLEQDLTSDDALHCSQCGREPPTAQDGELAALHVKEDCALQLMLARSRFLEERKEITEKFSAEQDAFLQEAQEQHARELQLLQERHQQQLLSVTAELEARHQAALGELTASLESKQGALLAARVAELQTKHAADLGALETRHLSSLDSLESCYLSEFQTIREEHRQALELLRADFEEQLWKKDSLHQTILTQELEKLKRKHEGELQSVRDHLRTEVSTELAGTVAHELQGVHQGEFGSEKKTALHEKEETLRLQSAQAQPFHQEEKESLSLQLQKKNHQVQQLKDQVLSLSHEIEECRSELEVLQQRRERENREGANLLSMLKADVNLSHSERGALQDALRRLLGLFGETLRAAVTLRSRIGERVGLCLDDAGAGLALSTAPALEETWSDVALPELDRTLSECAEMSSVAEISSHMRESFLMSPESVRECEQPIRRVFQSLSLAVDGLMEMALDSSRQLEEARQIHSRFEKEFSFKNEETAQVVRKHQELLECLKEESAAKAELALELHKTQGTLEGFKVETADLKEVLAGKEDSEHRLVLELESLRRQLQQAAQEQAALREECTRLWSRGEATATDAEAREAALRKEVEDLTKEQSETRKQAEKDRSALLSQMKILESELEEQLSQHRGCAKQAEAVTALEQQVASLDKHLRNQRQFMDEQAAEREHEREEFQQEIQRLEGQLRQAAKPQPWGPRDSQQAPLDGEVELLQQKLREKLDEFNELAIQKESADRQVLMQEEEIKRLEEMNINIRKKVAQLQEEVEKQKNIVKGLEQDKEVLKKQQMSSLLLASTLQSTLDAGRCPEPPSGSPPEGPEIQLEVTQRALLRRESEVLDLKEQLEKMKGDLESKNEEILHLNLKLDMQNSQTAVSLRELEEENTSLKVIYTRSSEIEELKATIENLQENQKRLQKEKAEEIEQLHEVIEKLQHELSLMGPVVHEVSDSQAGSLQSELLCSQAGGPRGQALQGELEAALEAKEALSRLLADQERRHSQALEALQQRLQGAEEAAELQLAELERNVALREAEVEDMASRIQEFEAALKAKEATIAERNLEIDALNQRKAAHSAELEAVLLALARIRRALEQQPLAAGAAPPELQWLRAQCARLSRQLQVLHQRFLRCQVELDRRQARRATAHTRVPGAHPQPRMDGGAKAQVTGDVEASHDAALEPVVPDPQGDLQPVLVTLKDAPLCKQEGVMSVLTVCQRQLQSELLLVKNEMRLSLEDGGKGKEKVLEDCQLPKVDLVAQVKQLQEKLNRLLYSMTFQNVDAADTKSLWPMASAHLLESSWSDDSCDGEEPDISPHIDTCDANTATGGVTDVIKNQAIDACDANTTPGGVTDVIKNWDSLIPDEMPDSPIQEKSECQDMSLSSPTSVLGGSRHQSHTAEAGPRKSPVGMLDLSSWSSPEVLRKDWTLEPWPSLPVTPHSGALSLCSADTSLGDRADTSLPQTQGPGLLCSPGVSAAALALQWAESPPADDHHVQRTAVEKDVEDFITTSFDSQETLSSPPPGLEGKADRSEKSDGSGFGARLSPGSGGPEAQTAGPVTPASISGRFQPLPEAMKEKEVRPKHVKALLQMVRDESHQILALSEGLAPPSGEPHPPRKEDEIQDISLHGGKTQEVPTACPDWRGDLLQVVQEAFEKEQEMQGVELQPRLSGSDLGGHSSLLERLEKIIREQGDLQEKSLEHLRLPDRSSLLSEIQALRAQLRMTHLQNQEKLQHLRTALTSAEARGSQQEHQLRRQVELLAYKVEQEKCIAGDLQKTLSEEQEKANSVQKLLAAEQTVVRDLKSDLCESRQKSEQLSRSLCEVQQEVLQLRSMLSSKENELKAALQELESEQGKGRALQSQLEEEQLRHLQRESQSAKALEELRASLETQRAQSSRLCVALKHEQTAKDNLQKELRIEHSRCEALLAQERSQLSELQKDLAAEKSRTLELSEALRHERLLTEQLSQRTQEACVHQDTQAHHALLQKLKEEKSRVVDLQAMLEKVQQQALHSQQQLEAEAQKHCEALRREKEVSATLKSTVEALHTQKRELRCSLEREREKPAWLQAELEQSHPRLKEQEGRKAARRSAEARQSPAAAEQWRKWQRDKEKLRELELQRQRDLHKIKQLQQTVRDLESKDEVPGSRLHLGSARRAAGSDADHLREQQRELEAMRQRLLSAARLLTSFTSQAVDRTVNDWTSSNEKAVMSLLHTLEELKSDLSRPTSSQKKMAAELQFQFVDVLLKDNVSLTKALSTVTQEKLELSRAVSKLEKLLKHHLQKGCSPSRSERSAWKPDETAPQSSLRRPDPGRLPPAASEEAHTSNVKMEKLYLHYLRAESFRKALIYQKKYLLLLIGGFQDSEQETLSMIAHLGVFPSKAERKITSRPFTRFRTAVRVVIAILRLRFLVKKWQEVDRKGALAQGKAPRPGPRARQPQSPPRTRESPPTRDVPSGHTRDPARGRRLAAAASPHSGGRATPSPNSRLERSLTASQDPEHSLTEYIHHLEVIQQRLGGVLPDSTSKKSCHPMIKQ
inactive: IRAK-1-4 Inhibitor I 0.085 | ibrutinib -0.078 | [1] -0.079 | ralimetinib -0.113 | [2] -0.021 | [3] 0.053 | [4] 0.229 | pinometostat 0.069 | [5] 0.077 | [6] -0.018

PRPF40A (UniProt O75400)
Chain of UniProt O75400 (O75400 whole entry, looked up): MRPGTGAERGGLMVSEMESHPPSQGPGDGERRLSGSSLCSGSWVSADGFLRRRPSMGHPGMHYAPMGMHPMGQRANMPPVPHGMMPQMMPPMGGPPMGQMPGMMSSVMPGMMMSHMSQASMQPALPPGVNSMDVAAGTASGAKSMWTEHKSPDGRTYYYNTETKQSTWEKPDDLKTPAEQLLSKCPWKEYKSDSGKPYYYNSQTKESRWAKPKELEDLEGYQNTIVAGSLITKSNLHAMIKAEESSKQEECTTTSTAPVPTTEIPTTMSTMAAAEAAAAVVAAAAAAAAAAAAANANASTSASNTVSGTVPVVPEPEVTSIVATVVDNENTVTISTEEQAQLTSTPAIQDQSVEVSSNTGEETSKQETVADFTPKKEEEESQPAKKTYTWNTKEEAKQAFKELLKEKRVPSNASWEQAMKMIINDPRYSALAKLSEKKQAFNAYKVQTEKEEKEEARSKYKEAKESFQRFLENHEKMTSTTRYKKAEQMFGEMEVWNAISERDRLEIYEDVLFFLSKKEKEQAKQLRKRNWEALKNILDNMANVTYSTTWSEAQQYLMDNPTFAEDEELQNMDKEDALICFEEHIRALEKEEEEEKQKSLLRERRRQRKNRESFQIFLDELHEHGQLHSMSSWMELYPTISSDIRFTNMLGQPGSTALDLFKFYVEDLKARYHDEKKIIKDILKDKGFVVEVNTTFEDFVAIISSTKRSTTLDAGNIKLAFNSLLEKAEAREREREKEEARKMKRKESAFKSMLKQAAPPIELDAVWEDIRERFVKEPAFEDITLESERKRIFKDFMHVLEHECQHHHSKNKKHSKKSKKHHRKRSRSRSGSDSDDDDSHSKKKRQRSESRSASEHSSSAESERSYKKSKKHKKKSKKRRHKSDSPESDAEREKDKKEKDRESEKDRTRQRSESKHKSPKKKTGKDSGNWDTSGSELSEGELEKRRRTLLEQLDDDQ
inactive: IRAK-1-4 Inhibitor I -0.093 | ibrutinib -0.085 | [1] -0.149 | ralimetinib 0.095 | [2] -0.022 | [4] 0.043 | pinometostat -0.041 | [5] -0.034 | [6] 0.13
active: [3] -0.411

PLD3 (UniProt Q8IV08)
inactive: IRAK-1-4 Inhibitor I 0.022 | ibrutinib -0.031 | [1] -0.042 | ralimetinib -0.039 | [2] -0.022 | [3] -0.079 | [4] 0.05 | pinometostat -0.005 | [5] 0.003 | [6] -0.023

PIP4P2 (UniProt Q8N4L2)
active: [3] -0.624
inactive: IRAK-1-4 Inhibitor I -0.027 | ibrutinib 0 | [1] -0.028 | ralimetinib 0.005 | [2] 0.142 | [4] 0.011 | pinometostat 0.012 | [5] 0.028 | [6] 0.033

PMM2 (UniProt O15305)
Chain of UniProt O15305 (O15305 whole entry, looked up): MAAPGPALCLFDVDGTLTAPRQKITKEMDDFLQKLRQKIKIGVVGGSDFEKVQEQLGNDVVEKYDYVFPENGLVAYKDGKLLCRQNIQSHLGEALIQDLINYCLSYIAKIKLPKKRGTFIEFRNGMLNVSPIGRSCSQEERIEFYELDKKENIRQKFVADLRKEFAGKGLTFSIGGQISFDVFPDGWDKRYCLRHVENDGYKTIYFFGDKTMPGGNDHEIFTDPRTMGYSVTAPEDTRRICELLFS
inactive: IRAK-1-4 Inhibitor I 0.025 | ibrutinib -0.025 | [1] 0.012 | ralimetinib -0.1 | [2] 0.009 | [3] 0.089 | [4] -0.032 | pinometostat -0.029 | [5] 0.012 | [6] -0.015

PI4K2A (UniProt Q9BTU6)
inactive: IRAK-1-4 Inhibitor I 0.01 | ibrutinib -0.018 | [1] -0.026 | ralimetinib -0.072 | [2] -0.062 | [3] -0.158 | [4] -0.002 | pinometostat -0.024 | [5] -0.005 | [6] -0.006

PRKCG (UniProt P05129)
inactive: IRAK-1-4 Inhibitor I 0.025 | ibrutinib -0.024 | [1] -0.351 | ralimetinib 0.049 | [2] -0.099 | [3] -0.097 | [4] 0.055 | pinometostat 0.054 | [5] 0.037 | [6] 0.028

PPP2R5C isoform 4 (UniProt Q13362)
inactive: IRAK-1-4 Inhibitor I 0.027 | ibrutinib -0.051 | [1] 0.019 | ralimetinib -0.15 | [2] -0.07 | [3] -0.02 | [4] 0.034 | pinometostat 0.043 | [5] 0.016 | [6] -0.032

PSMC2 (UniProt P35998)
Chain of UniProt P35998 (P35998 whole entry, looked up): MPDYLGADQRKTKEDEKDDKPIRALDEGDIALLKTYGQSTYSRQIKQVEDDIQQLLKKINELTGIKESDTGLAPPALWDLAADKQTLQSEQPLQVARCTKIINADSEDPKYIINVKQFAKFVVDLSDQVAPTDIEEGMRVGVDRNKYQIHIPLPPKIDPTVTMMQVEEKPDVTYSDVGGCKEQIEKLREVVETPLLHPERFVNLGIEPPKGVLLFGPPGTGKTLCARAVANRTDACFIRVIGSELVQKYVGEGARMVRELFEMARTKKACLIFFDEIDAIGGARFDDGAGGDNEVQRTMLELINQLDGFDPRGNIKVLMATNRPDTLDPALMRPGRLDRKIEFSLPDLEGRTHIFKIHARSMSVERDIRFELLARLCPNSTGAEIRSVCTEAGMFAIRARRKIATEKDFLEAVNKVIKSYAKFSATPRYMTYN
inactive: IRAK-1-4 Inhibitor I -0.024 | ibrutinib -0.009 | [1] 0.079 | ralimetinib 0.046 | [2] 0.011 | [3] 0.053 | [4] -0.183 | pinometostat 0.033 | [5] 0.039 | [6] -0.039

PRMT3 (UniProt O60678)
inactive: IRAK-1-4 Inhibitor I 0 | ibrutinib -0.102 | [1] -0.023 | ralimetinib -0.028 | [2] -0.167 | [3] -0.189 | [4] 0.028 | pinometostat 0.003 | [5] 0.013 | [6] 0.079

PGM3 isoform 4 (UniProt O95394)
inactive: IRAK-1-4 Inhibitor I -0.007 | ibrutinib -0.016 | [1] -0.091 | ralimetinib 0.016 | [2] -0.08 | [3] -0.097 | [4] -0.002 | pinometostat 0.012 | [5] -0.021 | [6] 0.02

PECAM1 (UniProt P16284)
inactive: IRAK-1-4 Inhibitor I 0.021 | ibrutinib 0.004 | [1] -0.031 | ralimetinib -0.002 | [2] -0.082 | [3] 0.141 | [4] -0.057 | pinometostat 0.012 | [5] 0.039
active: [6] 0.261

PGGT1B (UniProt P53609)
inactive: IRAK-1-4 Inhibitor I 0.003 | ibrutinib -0.004 | [1] -0.062 | ralimetinib -0.055 | [2] 0.026 | [3] -0.019 | [4] 0.026 | pinometostat -0.03 | [5] 0.027 | [6] -0.028

PTK2B (UniProt Q14289)
inactive: IRAK-1-4 Inhibitor I -0.095 | ibrutinib -0.257 | [1] -0.018 | ralimetinib 0.178 | [2] -0.026 | [3] -0.244 | [4] 0.052 | pinometostat 0.004 | [5] -0.014 | [6] 0.061

PIKFYVE (UniProt Q9Y2I7)
inactive: IRAK-1-4 Inhibitor I -0.032 | ibrutinib -0.097 | [1] -0.07 | ralimetinib -0.002 | [2] -0.145 | [3] -0.256 | [4] 0.063 | pinometostat 0.006 | [5] 0.034 | [6] 0.012
